Records with an inconclusive call do not appear. Active and inactive are the calls of the source. Unless noted, calls follow the shape of the dose curve; as a rule, active = well fitted curve in the direction sought with a large enough effect in the repeat runs; inconclusive = weak or mixed curves; inactive = no such curve, though single readings can be large; an effect the other way counts as inactive or inconclusive.
How the values were obtained:
[1] = qHTS assay to identify small molecule antagonists of the thyroid receptor (TR) signaling pathway - cell viability counter screen (AID 743064); also: nearly all actives have a fitted effect of over 50% in size; also: potency is read from the fitted curve at half-maximal effect
Procedure, shortened: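 Compounds were tested on GH3.TRE-Luc cells in the presence of T3 at 1 nM final. Following 23.5 h at 37 °C, cell viability was quantified by CellTiter-Fluor.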

[2] = qHTS assay to identify small molecule antagonists of the thyroid receptor (TR) signaling pathway (AID 743065); also: nearly all actives have a fitted effect of over 55% in size; also: potency is read from the fitted curve at half-maximal effect
Procedure, shortened: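 GH3.TRE-Luc rat pituitary cells carrying two TR response elements driving luciferase were plated for 4 h, given compound plus 1 nM T3 (final), and incubated 23.5 h at 37 C. ONE-Glo luminescence measured reporter inhibition; CellTiter-Fluor fluorescence tracked cytotoxicity.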

[3] = system: thyroid hormone receptor (rat, GH3 cells); assay: qHTS assay to identify small molecule agonists of the thyroid receptor (TR) signaling pathway (AID 743066; calls by dose curve)
[4] = molecular target: Estrogen receptor (Homo sapiens) (UniProt P03372); assay: qHTS assay to identify small molecule antagonists of the estrogen receptor alpha (ER-alpha) signaling pathway (AID 743069; active = well fitted curve in the direction sought with a large enough effect in the signal ratio in the repeat runs, not every such curve was filed as active; the % refers to the signal ratio; also: potency is read from the fitted curve at half-maximal effect)
Procedure, shortened: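 HEK293 cells stably carrying an ER-alpha-UAS-bla beta-lactamase reporter were pre-cultured overnight in 2% charcoal-stripped FBS medium. Test compounds in DMSO were added together with 17beta-estradiol for 18 hr at 37C. Read-out was fluorescence after 2 hr with LiveBLAzer B/G FRET substrate at room temperature.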

[5] = molecular target: Estrogen receptor (Homo sapiens) (UniProt P03372); assay: qHTS assay to identify small molecule agonists of the estrogen receptor alpha (ER-alpha) signaling pathway (AID 743075; calls by dose curve)
[6] = molecular target: Estrogen receptor (Homo sapiens) (UniProt P03372); assay: qHTS assay to identify small molecule agonists of the estrogen receptor alpha (ER-alpha) signaling pathway using the BG1 cell line (AID 743079); also: nearly all actives have a fitted effect of over 20% in size; also: potency is read from the fitted curve at half-maximal effect
[7] = qHTS assay to identify small molecule antagonists of the estrogen receptor alpha (ER-alpha) signaling pathway using the BG1 cell line (AID 743080; calls by dose curve;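 also: BG1 cells stimulated with 17beta-estradiol alongside compound; series mostly up to about 70 µM; nearly all actives have a fitted effect of over 25% in size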)
Procedure, shortened: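 BG1Luc4E2, endogenous ER-alpha, 4xERE-luc; 5 d charcoal-stripped FBS, phenol red free; 24 h plating; cpd + 17beta-estradiol 21.5 h, 37 C/5% CO2; CellTiter-Fluor viability 30 min, then ONE-Glo luciferase 30 min RT.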

[8] = qHTS assay to identify small molecule antagonists of the estrogen receptor alpha (ER-alpha) signaling pathway using the BG1 cell line - cell viability counter screen (AID 743081);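 also: compound given together with 17beta-estradiol as the ER stimulus; series mostly up to about 70 µM; nearly all actives have a fitted effect of over 45% in size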
Aromatase (Homo sapiens) = Aromatase (Homo sapiens) (UniProt P11511); assay: qHTS assay to identify aromatase inhibitors (AID 743083); also: series mostly up to about 70 µM; nearly all actives have a fitted effect of over 55% in size
[9] = qHTS assay to identify aromatase inhibitors - cell viability counter screen (AID 743084);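 also: cells stimulated with testosterone during compound exposure; nearly all actives have a fitted effect of over 55% in size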
[10] = qHTS assay to identify small molecule that activate the aryl hydrocarbon receptor (AhR) signaling pathway - cell viability counter screen (AID 743086);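 also: HepG2 liver cells carrying the AhR DRE luciferase reporter; series mostly up to about 70 µM; nearly all actives have a fitted effect of over 45% in size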
Procedure, shortened: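 HepG2-AhR-luc (HG2L7.5c1) cells, 4000/well, were preincubated 5 h at 37C, exposed to compound in qHTS format for 24 hr at 37C, then given CellTiter-Fluor for 30 min; viability was read as fluorescence in the reporter wells.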

[11] = qHTS assay to identify small molecule antagonists of the peroxisome proliferator-activated receptor gamma (PPARg) signaling pathway - cell viability counter screen (AID 743194); also: nearly all actives have a fitted effect of over 55% in size
Procedure, shortened: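 PPARg-UAS-bla HEK293H cells were plated, rested 5 h at 37 C, then treated with compounds plus rosiglitazone (50 nM final) for 17 h at 37 C; viability was then read by CellTiter-Glo luminescence after 30 min at room temperature.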

[12] = qHTS assay for small molecule agonists of the antioxidant response element (ARE) signaling pathway - cell viability counter screen (AID 743203; calls by dose curve; also: nearly all actives have a fitted effect of over 55% in size)
Procedure, shortened: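 Seeded at 2,000 cells/well, ARE-bla HepG2 cells were incubated 5 hrs before compound addition. After 16 hrs of treatment at 37C with 5% CO2, CellTiter-Glo reagent was added and luminescence read 30 min later.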

[13] = qHTS assay for small molecule activators of the heat shock response signaling pathway - cell viability counter screen (AID 743209); also: nearly all actives have a fitted effect of over 50% in size
Procedure, shortened: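 First, HSE-bla HeLa cells were seeded at 1500 cells/well and kept overnight at 37 C. Next, compounds were pinned in and incubated 5 h. After the FRET substrate step, CellTiter-Glo was added and luminescence read 30 min later.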

[14] = qHTS assay for small molecule activators of the heat shock response signaling pathway (AID 743210; active = well fitted activation curve with a large enough effect in the signal ratio in the repeat runs, with a control signal flat, not every such curve was filed as active; the % refers to the signal ratio; also: series mostly up to about 63 µM)
Procedure, shortened: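 HSE-bla HeLa cells (beta-lactamase reporter under heat shock response elements) were exposed to compounds for 5 h at 37 C, then loaded with LiveBLAzer B/G FRET substrate for 2.5 h at room temperature before fluorescence reading.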

[15] = qHTS assay to identify small molecule antagonists of the estrogen receptor alpha (ER-alpha) signaling pathway - cell viability counter screen (AID 743074; calls by dose curve; also: nearly all actives have a fitted effect of over 45% in size)
[16] = molecular target: Aryl hydrocarbon receptor (Homo sapiens) (UniProt P35869); assay: qHTS assay to identify small molecule that activate the aryl hydrocarbon receptor (AhR) signaling pathway (AID 743085); also: nearly all actives have a fitted effect of over 15% in size; also: potency is read from the fitted curve at half-maximal effect;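 as to activation: HG2L7.5c1 human HepG2 liver cells with stably integrated DRE-driven firefly reporter; series mostly up to about 70 µM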
Procedure, shortened: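 24 h compound exposure, 37C, HepG2-derived HG2L7.5c1 cells with DRE-responsive luciferase. Readouts: fluorescence viability, then luminescence at room temperature after 30 min.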

[17] = molecular target: Peroxisome proliferator-activated receptor gamma (Homo sapiens) (UniProt P37231); assay: qHTS assay to identify small molecule agonists of the peroxisome proliferator-activated receptor gamma (PPARg) signaling pathway (AID 743094; active = well fitted activation curve with a large enough effect in the signal ratio in the repeat runs, not every such curve was filed as active; the % refers to the signal ratio)
Procedure, shortened: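 Quantitative HTS agonist mode: stable HEK293H line with UAS-beta-lactamase reporter under PPARg control, 17 h compound exposure at 37C, fluorescence after 1 h FRET substrate loading at room temperature.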

[18] = qHTS assay for small molecule agonists of the antioxidant response element (ARE) signaling pathway (AID 743202; active = well fitted activation curve with a large enough effect in the signal ratio in the repeat runs, not every such curve was filed as active; the % refers to the signal ratio)
Procedure, shortened: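 Read-out: LiveBLAzer B/G FRET substrate fluorescence after 2 h at room temperature, following 16 h compound treatment at 37 C of HepG2 cells carrying an ARE-driven beta-lactamase reporter.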

[19] = molecular target: Peroxisome proliferator-activated receptor gamma (Homo sapiens) (UniProt P37231); assay: qHTS assay to identify small molecule antagonists of the peroxisome proliferator-activated receptor gamma (PPARg) signaling pathway (AID 743191; calls by dose curve; also: series mostly up to about 63 µM; nearly all actives have a fitted effect of over 30% in size)
Procedure, shortened: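 GeneBLAzer PPARg UAS-bla HEK293H cells carrying a UAS-driven beta-lactamase reporter were plated at 3000 cells/well, preincubated 5 h at 37C, then given compound for 17 h at 37C; LiveBLAzer B/G FRET substrate was read after 1 h at room temperature.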

Measured: Potency

Chain of Peroxisome proliferator-activated receptor gamma (Homo sapiens) (P37231 whole entry, looked up): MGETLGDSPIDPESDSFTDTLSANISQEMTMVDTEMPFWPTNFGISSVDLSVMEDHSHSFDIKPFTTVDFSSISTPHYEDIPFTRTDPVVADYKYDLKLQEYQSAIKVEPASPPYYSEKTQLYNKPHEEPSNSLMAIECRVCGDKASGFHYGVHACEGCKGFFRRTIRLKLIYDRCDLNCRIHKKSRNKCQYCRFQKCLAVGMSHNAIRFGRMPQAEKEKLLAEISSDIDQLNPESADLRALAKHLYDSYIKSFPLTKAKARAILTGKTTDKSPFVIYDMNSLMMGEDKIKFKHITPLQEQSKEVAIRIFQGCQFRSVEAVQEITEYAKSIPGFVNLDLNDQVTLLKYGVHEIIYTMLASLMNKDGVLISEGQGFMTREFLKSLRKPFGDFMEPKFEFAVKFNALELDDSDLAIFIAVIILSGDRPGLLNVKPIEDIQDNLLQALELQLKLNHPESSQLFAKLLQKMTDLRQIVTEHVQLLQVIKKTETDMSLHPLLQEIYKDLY
Chain of Aromatase (Homo sapiens) (P11511 whole entry, looked up): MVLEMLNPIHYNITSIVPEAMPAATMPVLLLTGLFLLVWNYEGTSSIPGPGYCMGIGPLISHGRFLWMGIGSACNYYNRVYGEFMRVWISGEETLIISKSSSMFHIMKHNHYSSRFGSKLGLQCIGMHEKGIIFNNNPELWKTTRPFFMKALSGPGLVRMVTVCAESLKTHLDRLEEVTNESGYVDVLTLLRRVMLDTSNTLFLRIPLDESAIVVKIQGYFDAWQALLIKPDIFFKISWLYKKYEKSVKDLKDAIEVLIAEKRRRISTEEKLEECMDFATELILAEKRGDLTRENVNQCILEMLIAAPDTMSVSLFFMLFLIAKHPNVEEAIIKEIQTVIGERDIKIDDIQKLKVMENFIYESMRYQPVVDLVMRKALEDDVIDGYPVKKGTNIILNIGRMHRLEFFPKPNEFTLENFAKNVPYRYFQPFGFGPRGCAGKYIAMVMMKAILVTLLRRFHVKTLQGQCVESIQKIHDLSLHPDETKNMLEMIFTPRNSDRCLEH
Chain of Aryl hydrocarbon receptor (Homo sapiens) (P35869 whole entry, looked up): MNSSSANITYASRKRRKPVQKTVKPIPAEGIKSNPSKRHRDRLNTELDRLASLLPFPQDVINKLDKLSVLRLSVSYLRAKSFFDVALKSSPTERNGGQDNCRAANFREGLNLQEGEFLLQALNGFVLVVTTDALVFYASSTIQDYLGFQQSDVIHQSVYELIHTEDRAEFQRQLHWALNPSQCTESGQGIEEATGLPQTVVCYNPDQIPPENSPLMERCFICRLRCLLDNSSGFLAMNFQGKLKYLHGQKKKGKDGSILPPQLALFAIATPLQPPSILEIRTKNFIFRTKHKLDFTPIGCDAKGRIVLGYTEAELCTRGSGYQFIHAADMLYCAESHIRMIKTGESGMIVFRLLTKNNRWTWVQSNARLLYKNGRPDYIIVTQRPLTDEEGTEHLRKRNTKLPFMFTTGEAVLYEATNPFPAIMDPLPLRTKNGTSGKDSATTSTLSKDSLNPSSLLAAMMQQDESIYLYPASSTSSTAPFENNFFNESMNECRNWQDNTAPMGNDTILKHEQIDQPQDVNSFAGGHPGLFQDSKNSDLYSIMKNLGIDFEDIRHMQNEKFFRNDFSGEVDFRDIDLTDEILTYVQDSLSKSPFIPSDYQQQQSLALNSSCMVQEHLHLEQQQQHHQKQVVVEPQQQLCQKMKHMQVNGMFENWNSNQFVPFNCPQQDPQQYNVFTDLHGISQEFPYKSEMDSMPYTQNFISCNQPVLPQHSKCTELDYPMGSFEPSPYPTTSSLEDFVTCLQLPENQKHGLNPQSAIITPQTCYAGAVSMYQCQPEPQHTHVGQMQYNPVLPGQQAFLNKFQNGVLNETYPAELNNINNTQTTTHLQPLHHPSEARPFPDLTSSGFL
Chain of Estrogen receptor (Homo sapiens) (P03372 whole entry, looked up): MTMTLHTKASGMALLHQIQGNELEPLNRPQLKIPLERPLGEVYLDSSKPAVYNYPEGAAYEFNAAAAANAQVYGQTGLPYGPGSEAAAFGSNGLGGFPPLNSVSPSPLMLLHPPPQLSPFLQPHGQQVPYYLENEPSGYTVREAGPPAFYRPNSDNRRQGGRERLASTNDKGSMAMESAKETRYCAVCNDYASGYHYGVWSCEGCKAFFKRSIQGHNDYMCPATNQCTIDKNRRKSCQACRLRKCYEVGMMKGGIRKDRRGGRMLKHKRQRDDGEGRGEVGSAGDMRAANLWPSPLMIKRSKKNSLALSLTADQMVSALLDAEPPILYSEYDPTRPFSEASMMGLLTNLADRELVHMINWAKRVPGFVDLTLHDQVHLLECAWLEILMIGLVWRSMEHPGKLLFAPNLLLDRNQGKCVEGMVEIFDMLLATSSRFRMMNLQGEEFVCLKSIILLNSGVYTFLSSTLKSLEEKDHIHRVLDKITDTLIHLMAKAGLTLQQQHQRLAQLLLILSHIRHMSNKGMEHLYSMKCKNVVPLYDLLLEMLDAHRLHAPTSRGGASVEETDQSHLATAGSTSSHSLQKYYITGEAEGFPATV

C=CCCCCCCCCC(=O)OCC
not listed: [15] | [16] | [17] | [18] | [19]
inactive: all other assays above

CC(=O)OCC(=O)[C@@]1(O)[C@H](C)C[C@H]2[C@@H]3CCC4=CC(=O)C=C[C@]4(C)[C@@]3(F)[C@@H](O)C[C@@]21C
not listed: [4] | [5] | [6] | [7] | [19]
inactive: all other assays above

COc1cc(C(=O)OC(COCCC(C)C)CN2CCOCC2)cc(OC)c1OC (stereo unspecified)
not listed: [4] | [8]
inactive: all other assays above

CC(=O)N[C@H]1[C@H]([C@H](O)[C@H](O)CO)OC(C(=O)O)=C[C@@H]1N=C(N)N
not listed: [7] | [15] | [19]
inactive: all other assays above

CCC(=O)OCc1ccccc1
not listed: [4] | [5] | [6] | [7]
inactive: all other assays above

CCCCCCCCN1CCCC1=O
not listed: [4] | [5] | [6] | [7] | [18]
inactive: all other assays above

Nc1ccn([C@@H]2O[C@H](CO)[C@@H](O)C2(F)F)c(=O)n1
active: [1] 0.168 µM | [2] 0.0422 µM | [4] 4.77 µM [inhibitor]
not listed: [7] | [15] | [17] | [18] | [19]
inactive: all other assays above

CC(CC=O)CC(C)(C)C (stereo unspecified)
not listed: [15] | [16] | [18]
inactive: all other assays above

CCCCCCCCCCCCCCC(=O)O
not listed: [5] | [6] | [17] | [18] | [19]
inactive: all other assays above

CC(C)CC(C)(N)C#N (stereo unspecified)
not listed: [4] | [5] | [6] | [7]
inactive: all other assays above

CCOC(=O)c1cnc2c(cnn2CC)c1NN=C(C)C
active: [16] 29.8 µM
not listed: [4]
inactive: all other assays above

C=COC(=O)C(C)(CC)CCC(C)C (stereo unspecified)
not listed: [15] | [16] | [17]
inactive: all other assays above

CC(=O)N1C[C@H](O)C[C@H]1C(=O)O
active: [6] 10.6 µM
not listed: [5] | [7] | [17] | [19]
inactive: all other assays above
